Screening data: PubChem, The Scripps Research Institute Molecular Screening Center
Compounds with a hit are over-represented: about 1.3% of the library has one in this group of screens.
PKA-R1A act: activates the PKA-R1A holoenzyme complex; P00514+P68181; PKA-R1A dissociation, Cy5-IP20 fluorescence polarization; scaled: DMSO 0%, 113 µM cGMP 100%; activation, % at 11.4 µM; 0.083% of 340,000 active; AID 504707;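 active = percent activation above the mean of all tested compounds plus 3 SD, cut at about 19% in these data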;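 also: higher means more PKAc released from R1A so a rise in polarization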
IDE cell activ: IDE (human) activation, cell-based. activation, % at 5.96 µM. HEK cells, FAbeta-B cleavage, fluorescence polarization; 0% vehicle, 100% cell-free pure enzyme wells. 0.073% of 340,000 active. AID 493087;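 active = activation above the mean of all tested compounds plus 3 SD, set per screening campaign, cut at about 17% in these data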
eLon inh: inhibitors of E. coli Lon protease; P0A9M0; purified E. coli Lon protease, fluorescence polarization; inhibition, % at 7.94 µM; 0.42% of 360,000 active; AID 602123; in the data active = inhibition above about 13%, passing the limit was not always enough
IDE inh: inhibitors of human insulin-degrading enzyme in cells | P14735 | HEK cells, FAbetaB cleavage, fluorescence polarization | inhibition, % at 5.59 µM | 0.41% of 320,000 active | AID 434962;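 active = percent inhibition above the average of all tested compounds plus 3 SD, set per screening campaign, cut at about 16% in these data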;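 also: IDE supplied by intact live HEK cells; FP after avidin binding of uncleaved biotin substrate so inhibition keeps polarization high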
Rin1-Abl PPI inh: human Rin1-Abl interaction inhibition. TR-FRET Rin1/Abl binding, biochemical. P00519+Q13671. 0.4% of 360,000 active. inhibition, % at 7.35 µM; in the data active = inhibition above about 5%, passing the limit was not always enough
PKA-R2B activ: activates the human PKA-R2B holoenzyme complex. PKA-R2B holoenzyme dissociation, Cy5-IP20 fluorescence polarization; R2B truncated from residue 108, S112A mutant; 0% DMSO only, 100% 113 µM cGMP. 0.079% of 340,000 active. activation, % at 11.4 µM. AID 504700. P22694+P31323;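 active = activation above a cutoff set at the mean over all compounds plus 3 SD, cut at about 18% in these data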;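 also: higher means more holoenzyme dissociation and a rise in polarization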
eLon confirm: E. coli Lon inhibition confirmation. inhibition, % at 7.94 µM. purified E. coli Lon, fluorescence polarization. 31% of 1,400 active. AID 602230. shares compounds with eLon inh; in the data active = inhibition above about 16%
Each line names hits and unclear results; the compound was inactive in the other large screens (follow-up assays come after a bar, where shown).

COc1ccc(/C=C(/NC(=O)c2ccccc2)C(=O)N/N=C/c2ccc3c(c2)OCO3)cc1OC	none (no result: IDE inh)
O=C(Cn1cnc2ccccc2c1=O)Nc1ccc(S(=O)(=O)N2CCCC2)cc1	none
NC(=O)c1ncn([C@@H]2O[C@H](CNC(=O)[C@H](N)CSCc3ccccc3)[C@@H](O)[C@H]2O)n1	eLon inh 24 (no result: IDE inh) | eLon confirm inactive
COc1cc([N+](=O)[O-])ccc1NC(=O)C1C2C=CC(C2)C1C(=O)O (stereo unspecified)	none
CC1(C)OC2CC3C4CC=C5CC(O)CCC5(C)C4CCC3(C)C2(C(=O)CO)O1 (stereo unspecified)	none (no result: IDE inh)
Cc1cc(C)c2nc(N(CCN(C)C)C(=O)c3ccc4ccccc4c3)sc2c1	eLon inh 20.1 | eLon confirm inactive
Brc1ccc(-c2nnc3c4ccccc4nc(N4CCOCC4)n23)cc1	none
Cc1ccc(OCc2cc(C(=O)N(C)CC3CCOCC3)no2)cc1C	none
COC(=O)c1ccsc1NC(=O)CSc1nnnn1-c1ccccc1SC	eLon inh 20 | eLon confirm inactive
CCOc1ccccc1N(CC)C(=O)c1ccc2c(=O)n3c(nc2c1)CCCCC3	eLon inh 21 | eLon confirm inactive
COCCNc1nc(CSc2ccccc2)nc2sc(C)c(C)c12	none
O=C1C2C3C=CC(CC3)C2C(=O)N1c1ccc(F)cc1 (stereo unspecified)	none
Clc1cccc(NCc2cn3cccnc3n2)c1	eLon inh 17 | eLon confirm inactive
O=C1CCNc2ccc(-c3ccccc3)cc21	eLon inh 73 | eLon confirm active
CC(=O)Nc1nonc1NC(C)=O	none
COc1ccc(C(=O)NNC(=O)C2CCCO2)cc1 (stereo unspecified)	none
COc1cc(OC)cc(C(=O)OCc2cc3ccccc3[nH]c2=O)c1	eLon inh 23 | eLon confirm inactive
Cc1nc(Cl)c2c(n1)NC1=C(O2)C(=O)CCC1	eLon inh 84.0 | eLon confirm 143.5
Nc1nc(NCCO)nc(NC2CCCCC2)c1[N+](=O)[O-]	eLon inh 43.3 | eLon confirm inactive
O=C1c2ccccc2C(=O)N1SC1CCCCC1	eLon inh 19 | eLon confirm inactive
Clc1ccccc1COc1ccccc1-c1nnco1	none
CC(=O)Nc1ccc(NC(=O)C(C)Sc2nc3ccccc3c(=O)n2Cc2ccco2)cc1 (stereo unspecified)	none
Clc1ccc2nc(-c3ccccc3)c(Cc3ccsc3)n2c1	eLon inh 17.7 (no result: PKA-R1A act, IDE cell activ, IDE inh, PKA-R2B activ) | eLon confirm inactive
Cn1cc([N+](=O)[O-])c(C(=O)Nc2ccn(C34CC5CC(CC(C5)C3)C4)n2)n1	eLon inh 30.7 | eLon confirm inactive
COc1cc(C(=O)N/N=C/c2sc(N3CCOCC3)nc2-c2ccccc2)cc(OC)c1OC	eLon inh 17 | eLon confirm inactive
COC1=CC(=NCl)C=CC1=NCl	eLon inh 45 (no result: PKA-R1A act, IDE cell activ, IDE inh, PKA-R2B activ) | eLon confirm 39
COc1ccc(N2CCN(C(=O)CC(NC(N)=O)c3cccc(Oc4ccccc4)c3)CC2)cc1 (stereo unspecified)	none
CC(=O)Nc1ccc(NC(=O)COc2cc(O)c3c(c2)OC(C)(C)CC3=O)cc1	none
CC1(C)Cc2c(c(-c3ccco3)[nH]c(=O)c2C#N)CS1	eLon inh 33.5 | eLon confirm 28.6
